Assay outcomes from PubChem.
HP1b chromo inh: inhibitors of HP1-beta chromodomain binding to methylated histone tails; AlphaScreen HP1-beta / biotin-H3K9me3 peptide binding; Potency, µM (doses to about 114 µM), usual class: inhibitors; 0.56% of 390,000 active; note: nearly all actives have a fitted effect of over 70% in size
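Compound inhibition of the preformed complex between 50 nM HP1-beta and 50 nM biotinylated H3K9me3 peptide was read by AlphaScreen. Buffer was PBS pH 7.4 with 0.01% Tween-20. Incubations ran 30 min at room temperature, with 10 ug/mL donor/acceptor beads.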
G9a inh: inhibitors of human histone lysine methyltransferase G9a; G9a H3K9 monomethylation, AlphaScreen, 2 h; Potency, µM (top dose mostly 102 µM), most hits filed as inhibitors; 8.8% of 350,000 active; note: nearly all actives have a fitted effect of over 75% in size
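Signal arises when biotinylated H3K9 peptide, once monomethylated, bridges streptavidin donor and antibody-captured acceptor beads. Enzyme at 20 nM was preincubated 15 min with test compounds; peptide 500 nM and SAM 20 uM then reacted for 2 h.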
Sfp inh: blocks B. subtilis Sfp PPTase activity; Q9F4F7; Biochemical Sfp PPTase activity, qHTS; Potency, µM, most hits filed as inhibitors; 3.5% of 310,000 active; AID 1490;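 note: the enzyme is Sfp with the accession as filed and its product quenches rhodamine fluorescence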
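Fluorescence-quenching assay with 15 nM Sfp, 5 uM rhodamine-CoA and 12.5 uM BHQ-2-labelled ybbR peptide in pH 7.6 Hepes/MgCl2 buffer. Enzyme was pre-incubated with compound for 15 min at room temperature. Rate was taken from the 30-min fluorescence change (525/598 nm).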
JMJD2A Tudor inh: inhibitors of human JMJD2A Tudor domain. AlphaScreen JMJD2A-Tudor / H3K4me3 peptide binding. Potency, µM (top dose mostly 114 µM), actives largely listed as inhibitors. 4.4% of 390,000 active. AID 504339; note: nearly all actives have a fitted effect of over 50% in size
BAZ2B block: blocks human BAZ2B; AID 504333; Q9UIF8; 4.4% of 360,000 active; AlphaScreen BAZ2B-H3K14Ac peptide displacement; Potency, µM (series often up to 114 µM), actives largely listed as inhibitors; note: nearly all actives have a fitted effect of over 60% in size
Target sequence (Q9UIF8 whole entry, looked up): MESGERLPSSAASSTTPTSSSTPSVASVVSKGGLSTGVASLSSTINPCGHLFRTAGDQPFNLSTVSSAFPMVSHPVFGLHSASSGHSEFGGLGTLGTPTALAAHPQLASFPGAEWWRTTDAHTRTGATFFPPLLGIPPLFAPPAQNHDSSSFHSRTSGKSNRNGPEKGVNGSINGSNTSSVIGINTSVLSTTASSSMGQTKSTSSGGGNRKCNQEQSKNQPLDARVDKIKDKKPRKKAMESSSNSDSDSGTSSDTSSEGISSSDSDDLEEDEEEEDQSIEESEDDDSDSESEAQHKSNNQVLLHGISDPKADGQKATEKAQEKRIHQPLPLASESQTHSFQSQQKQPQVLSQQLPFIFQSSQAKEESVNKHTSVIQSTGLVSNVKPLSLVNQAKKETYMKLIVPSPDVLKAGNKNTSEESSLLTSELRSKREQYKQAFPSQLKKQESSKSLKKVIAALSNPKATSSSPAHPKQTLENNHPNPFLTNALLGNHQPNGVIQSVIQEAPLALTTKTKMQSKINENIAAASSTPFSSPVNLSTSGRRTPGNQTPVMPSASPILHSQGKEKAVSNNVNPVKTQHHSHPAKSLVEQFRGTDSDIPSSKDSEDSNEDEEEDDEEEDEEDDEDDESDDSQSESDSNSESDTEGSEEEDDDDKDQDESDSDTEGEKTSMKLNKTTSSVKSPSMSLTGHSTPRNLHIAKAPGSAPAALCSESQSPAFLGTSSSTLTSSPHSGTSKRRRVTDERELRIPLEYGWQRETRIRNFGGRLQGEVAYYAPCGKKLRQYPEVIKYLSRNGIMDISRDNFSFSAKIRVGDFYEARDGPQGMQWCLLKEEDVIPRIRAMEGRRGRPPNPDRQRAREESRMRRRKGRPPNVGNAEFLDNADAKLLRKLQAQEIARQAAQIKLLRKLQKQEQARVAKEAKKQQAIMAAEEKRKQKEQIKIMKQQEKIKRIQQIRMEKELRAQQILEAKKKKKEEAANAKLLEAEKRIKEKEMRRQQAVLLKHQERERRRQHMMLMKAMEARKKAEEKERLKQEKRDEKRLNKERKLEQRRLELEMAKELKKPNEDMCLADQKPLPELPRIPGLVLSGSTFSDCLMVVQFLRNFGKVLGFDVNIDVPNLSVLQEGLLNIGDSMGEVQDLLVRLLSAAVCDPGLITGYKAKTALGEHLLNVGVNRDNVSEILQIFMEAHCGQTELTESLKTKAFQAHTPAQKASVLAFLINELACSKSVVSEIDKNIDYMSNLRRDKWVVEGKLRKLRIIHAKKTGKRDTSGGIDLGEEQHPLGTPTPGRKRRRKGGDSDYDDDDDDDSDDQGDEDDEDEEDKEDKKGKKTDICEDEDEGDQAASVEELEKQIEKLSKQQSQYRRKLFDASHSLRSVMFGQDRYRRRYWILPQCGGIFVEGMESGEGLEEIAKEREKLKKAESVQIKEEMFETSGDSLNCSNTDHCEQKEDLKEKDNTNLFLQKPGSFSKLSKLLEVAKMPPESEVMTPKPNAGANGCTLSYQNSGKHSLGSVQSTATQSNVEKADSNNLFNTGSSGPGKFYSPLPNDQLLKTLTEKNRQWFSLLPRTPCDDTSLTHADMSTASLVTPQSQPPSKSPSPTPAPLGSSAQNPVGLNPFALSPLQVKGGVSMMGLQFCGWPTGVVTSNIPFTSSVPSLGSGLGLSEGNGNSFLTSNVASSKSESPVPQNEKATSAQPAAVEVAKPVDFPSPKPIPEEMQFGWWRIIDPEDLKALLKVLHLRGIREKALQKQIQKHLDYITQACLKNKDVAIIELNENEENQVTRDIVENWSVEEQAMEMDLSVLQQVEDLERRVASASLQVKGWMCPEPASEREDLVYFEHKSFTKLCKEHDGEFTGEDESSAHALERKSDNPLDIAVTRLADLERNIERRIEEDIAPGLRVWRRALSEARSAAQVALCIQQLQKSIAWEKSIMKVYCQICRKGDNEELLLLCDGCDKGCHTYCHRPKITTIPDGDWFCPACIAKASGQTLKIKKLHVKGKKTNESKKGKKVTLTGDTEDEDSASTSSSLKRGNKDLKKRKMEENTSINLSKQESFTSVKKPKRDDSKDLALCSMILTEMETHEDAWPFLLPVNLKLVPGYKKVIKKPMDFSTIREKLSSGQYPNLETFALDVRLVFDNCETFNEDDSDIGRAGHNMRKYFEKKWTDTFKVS
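BAZ2B 50 nM plus b-H3(5-23)K14Ac 50 nM, PBS pH 7.4/0.01% Tween-20, 30 min RT; compound added (max 110 uM), 30 min RT; streptavidin donor/Ni-chelate acceptor beads 10 ug/mL final, 20 min dark; AlphaScreen read.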
Numbers stand for hits; . = inactive; ? = inconclusive; / = not tested or not shown; ! = a repeat was not active; [ ] = another dose, or the depositor's remark. Hits are enriched below; roughly 12% of the tested compounds scored in any of these assays. Calls come from the whole dose curve; as a rule, active = well fitted curve in the direction sought with a large enough effect; inconclusive = small, poorly fitted or top-dose-only effect, or another doubt; inactive = no such curve, though single readings can be large; an effect the other way counts as inactive or inconclusive.

SMILES | HP1b chromo inh | G9a inh | Sfp inh | JMJD2A Tudor inh | BAZ2B block
Cc1cccc(NC(=O)c2ccc(NC(=O)CC3SC(N4CCCC4)=NC3=O)cc2)n1 (configuration not stated) | . | .[0.501 µM] | / | . | .
CCOC(=O)C1CCN(CCCSc2ccc(Cl)cc2)CC1 | . | / | . | . | .
CC1CN(S(=O)(=O)N2CCOCC2)CCN1S(=O)(=O)N1CCOCC1 (configuration not stated) | . | . | . | . | .
COc1ccc(C)cc1NC(=O)CSc1ccc(-c2ccccn2)nn1 | . | . | . | 4.5µM | 3.5µM
NS(=O)(=O)c1ccc(NNC(=O)c2ccc(Br)o2)c([N+](=O)[O-])c1 | . | / | / | . | /
O=C(c1ccncc1)N(c1ccc2oc3c(c2c1)CCCC3)S(=O)(=O)c1ccc(F)cc1 | . | 79µM | . | . | ?
CC1CCCCC1NC(=O)COC(=O)COc1ccc(Cl)cc1 (configuration not stated) | . | ? | . | . | .
COc1ccc(N2CCN(C(=O)c3ccccc3NS(=O)(=O)c3ccc(C)cc3)CC2)cc1 | . | 50µM | . | ? | ?
CCOC(=O)C1=C(C)N=c2s/c(=C3/C(=O)Nc4ccccc43)c(=O)n2C1c1ccc(C)cc1 (configuration not stated) | . | ? | . | ? | ?
O=C(Nc1cccc(C(=O)O)c1)/C(=C/c1cccc([N+](=O)[O-])c1)NC(=O)c1cccc(Br)c1 | . | / | / | . | /
O=C(Cc1cccs1)NNC(=S)NCc1ccc(Cl)cc1 | . | / | . | . | .
O=C(CSc1nnc(CNC(=O)c2ccccc2)o1)NCc1ccco1 | . | / | . | . | .
CCCC(=O)Nc1nc2c(s1)COc1ccccc1-2 | . | / | . | . | .
CCN1CCN(C(=O)NCc2ccccc2)CC1 | ? | 22.4µM | . | 1.58µM | .
S=c1[nH]nc([C@@H]2C[C@H]2c2ccccc2)n1-c1ccccc1 | . | 2µM | . | 18µM | .
O=C1c2ccccc2NC(c2cccc(O)c2)N1O (configuration not stated) | . | 44.7µM | . | . | .
CCOc1ccc(/C(O)=C2/C(=O)C(=O)N(c3ccccn3)C2c2ccc(F)cc2)c(C)c1 (configuration not stated) | . | 28µM | . | ? | .
COc1ccccc1-c1c(C)oc2c(CN3CCN(C)CC3)c(O)ccc2c1=O | . | . | . | . | .
O=C(CCN1C(=O)S/C(=C\c2ccccc2)C1=O)NCCCn1ccnc1 | . | . | . | . | .
C[Si](C)(C)C#Cc1ccccc1NC(=S)Nc1ccccc1 | / | / | 79.4µM | / | /
Cc1cccc(-n2ncc3c2CCCC3NC(=O)CN2CCCC2=O)c1C (configuration not stated) | . | / | . | . | .
CCCCC1C(=O)N(c2ccccc2)N(c2ccccc2)C1=O | . | 10µM! | ? | . | .
Brc1ccc(OCc2ccccc2)c(CNCc2ccncc2)c1 | . | .[0.0925 µM] | 79µM | ? | 79µM
COc1ccc(C(C)=O)cc1CSc1nnc(Nc2ccccc2C)s1 | . | . | . | . | .
COc1cc(OC)c2c(O)c3c(c(-c4c5c(c(O)c6c(OC)cc(OC)cc46)CO[C@@H](C)[C@H]5O)c2c1)[C@H](O)[C@H](C)OC3 | ? | .[12.7 µM] | ? | 50µM | 45µM
SMILES | HP1b chromo inh | G9a inh | Sfp inh | JMJD2A Tudor inh | BAZ2B block
C=CCC1C=C(Cc2ccccc2)CC(CC=C)N1 (configuration not stated) | . | . | . | . | .
CCc1nc(N2CCCCC2)c2oc3ccccc3c2n1 | . | . | . | . | .
O=C1C2C3C=CC(O3)C2C(=O)N1N=C1CCCCC1 (configuration not stated) | . | / | / | . | /
CCOC(=O)N1CCC(N(CCN(C)C)C(=S)Nc2cc(Cl)cc(Cl)c2)CC1 | . | ? | . | . | 79µM
CCOc1ccc(CCNC(=O)c2ccc(Cn3c(=O)c4cccn4c4cccnc43)cc2)cc1 | . | . | / | . | ?
CC1CCN(S(=O)(=O)c2ccc(C(=O)Nc3nnc(-c4ccccn4)o3)cc2)CC1 | . | . | . | . | /
O=C(COC(=O)CNC(=O)c1ccccc1)Nc1nnc(-c2ccccc2)o1 | . | 45µM | / | ? | ?
CCCn1cnc2cc(NCc3cccc(OC)c3)ccc21 | . | .[12.7 µM] | . | ? | ?
CC(C)(C)c1ccc(-c2nc(SCCOc3ccc(Cl)cc3)n3[nH]c(=O)cc3n2)cc1 | . | . | / | ? | 50µM
CC(C)(C)c1nc2ccccc2[nH]1 | . | ? | . | 79µM | .
O=C(Cn1cnc2c(NCc3ccccc3)ncnc21)NCCN1CCOCC1 | . | / | / | . | /
C/C(=N/NS(=O)(=O)c1cccc([N+](=O)[O-])c1)c1c[nH]c2ccccc12 | . | 25µM | . | . | 50µM
O=C(O)c1ccc2c(c1)ncn2C1CCCC1 | . | ? | . | . | /
C=CCOC(=O)C1=C(C)Nc2[nH]c(=O)[nH]c(=O)c2C1c1ccccc1 (configuration not stated) | . | ? | . | . | /
COc1ccc(Cn2nnnc2CN(Cc2cc3cccc(C)c3[nH]c2=O)C2CCCC2)cc1 | . | ? | . | . | .
CCOc1cc(C(=S)N2CCOCC2)ccc1OC(=O)c1cc(OC)c(OC)c(OC)c1 | . | . | . | . | .
COc1cc(C(=S)N2CCOCC2)cc(OC)c1OS(=O)(=O)c1ccc(NC(C)=O)cc1 | . | . | . | . | .
Cc1ccc(C)c(/C=C2\CCn3c2nc2cc(C(=O)O)ccc2c3=O)c1 | . | . | . | . | .
CC(C)[C@H](NC(=O)[C@H](Cc1ccccc1)n1c(=O)[nH]c2ccccc2c1=O)C(=O)N1CCC[C@@H]1C(=O)O | . | / | . | . | .
COc1ccc(S(=O)(=O)N(C(C)=O)c2ccc3oc(=O)sc3c2)cc1 | . | 7.1µM | 10µM | ? | .
O=C1NC(c2ccccc2Br)=N/C1=C\c1ccco1 | . | 44.7µM | ? | ? | .
CCn1c2ccccc2c2cc(C3C(C#N)=C(N)OC4=C3C(=O)CC(C)(C)C4)ccc21 (configuration not stated) | / | . | . | / | .
CCc1nnc(NC(=O)CSc2nc3c([nH]c4ccccc43)c(=O)n2-c2ccc(OC)cc2)s1 | . | . | / | . | .
O=C(Nc1ccc(N2CCCCC2)cc1)C(Cl)c1ccccc1 (configuration not stated) | . | ? | ? | . | ?
CCc1ccc(/C=C/C(=O)C2C(=O)c3ccccc3C2=O)cc1 | . | ? | 79µM | . | .
SMILES | HP1b chromo inh | G9a inh | Sfp inh | JMJD2A Tudor inh | BAZ2B block
Cc1nc(N)sc1-c1csc(Nc2ncccn2)n1 | ? | ? | . | ? | ?
CC(C)CCC(CCNCc1ccccn1)c1ccc2c(c1)OCO2 (configuration not stated) | . | 16µM | . | 40µM | 56µM
COCCN1Cc2cccc(C(=O)N3CCN(c4cc(C)ccc4C)CC3)c2C1=O | . | 45µM | . | . | .
O=C(Oc1ccc(-c2cnc3ccccc3n2)cc1)c1cccc([N+](=O)[O-])c1 | . | 8.9µM | . | . | .
O=C1CN(C(=O)COC(=O)/C=C/c2ccco2)c2ccccc2N1 | . | 45µM | . | . | ?
CCN(CCCNC(=O)c1c(C)cc(=O)oc1C)c1cccc(C)c1 | . | 13µM | . | ? | ?
COc1ccc(NC(=O)CCN2CCCCCC2)c(OC)c1 | . | ? | . | . | .
